# The list is not random: actives were taken first. Their share in the collection is about 11%.
# IMPase Li inh: qHTS Assay for Identifying the Cell-Membrane Permeable IMPase Inhibitors: Potentiation with Lithium. Potency, µM (highest dose often 59.4 µM), for inactives: at the highest dose activity, negative = IMPase inhibition, usual class: inhibitors. CHO-M1 cells, IP1 TR-FRET (IP-One), carbachol + lithium. 210,000 tested, 0.35% active; active means well fitted curve in the direction sought with a large enough effect; inconclusive means small, poorly fitted or top-dose-only effect, or another doubt; inactive means no such curve, though single readings can be large; an effect the other way counts as inactive or inconclusive;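 further: IP1 builds up when IMPase is blocked and the TR-FRET signal falls; potency means the concentration at half of the fitted maximal effect; plate controls were basal vehicle for no effect and high inhibitor control for full effect; nearly all actives have a fitted effect of over 50% in size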
#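 Lithium-sensitised IP1 accumulation assay; M1-expressing CHO cells treated 30 min at 37C with compound. Competitive antibody detection by time-resolved FRET followed a 10 min room-temperature lysis step.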
# IMPase inh: qHTS Assay for Identifying the Cell-Membrane Permeable IMPase Inhibitors | Inositol monophosphatase 1 (Rattus norvegicus), P97697 | CHO-M1 cells, IP1 accumulation, HTRF TR-FRET ratio | inhibition (IP1 accumulation), % at 46.1 µM | 120,000 tested, under 10 active; active means well fitted curve in the direction sought with a large enough effect in the signal ratio, not every such curve was filed as active; inconclusive means small, poorly fitted or top-dose-only effect, or a change in a side signal; inactive means no such curve, though single readings can be large or run the other way; the % refers to the signal ratio;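 further: cells stimulated with carbachol in lithium chloride buffer; plate controls were DMSO basal wells for no effect and reference inhibitor wells for full effect; higher means more IMPase inhibition seen as more IP1 and lower FRET ratio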
#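 Cellular IMPase inhibition is scored as a rise in cytosolic IP1, detected by competitive TR-FRET between d2-labelled IP1 and a europium anti-IP1 antibody. M1-expressing CHO cells were stimulated with carbachol for 30 min at 37C, with lithium (50 mM LiCl) present in the buffer.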
# PNC assembly inh: High Content Assay for Compounds that inhibit the Assembly of the Perinucleolar Compartment; 140,000 tested, 3.1% active; activity change (PNC), negative = inhibition, % at 10 µM; PC3M PTB-GFP, PNC prevalence imaging, 16 h; hits give low values;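 active means readout at or below -70, meaning at least 70% loss of cells showing the perinucleolar compartment, a nuclear body marking cancer cells; inconclusive means readout between -30 and a set limit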;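 further: plate controls were DMSO wells for no effect and camptothecin positive control wells for full effect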
#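 Read-out is percentage of cells bearing a perinucleolar compartment, from automated 20x imaging of fixed, Hoechst-stained PC3M PTB-GFP cells. Cells were seeded 4 h, then exposed 16 h to compound (23 nl of library stock) in duplicate plates.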
# ALOX12 inhib: qHTS Assay for Inhibitors of 12-hLO (12-human lipoxygenase) | AID 1452, 2008 | Polyunsaturated fatty acid lipoxygenase ALOX12 (Homo sapiens), P18054 | 150,000 tested, 0.12% active | purified 12-hLO, xylenol orange hydroperoxide absorbance | Potency, µM (titrated, usually from 57.1 µM), inactives show at the highest dose activity change, negative = inhibition, hits mostly inhibitors; active means well fitted curve in the direction sought with a large enough effect; inconclusive means small, poorly fitted or top-dose-only effect, or another doubt; inactive means no such curve, though single readings can be large; an effect the other way counts as inactive or inconclusive; further: potency means the concentration at half of the fitted maximal effect; nearly all actives have a fitted effect of over 55% in size
# Target sequence (P18054 whole entry, looked up): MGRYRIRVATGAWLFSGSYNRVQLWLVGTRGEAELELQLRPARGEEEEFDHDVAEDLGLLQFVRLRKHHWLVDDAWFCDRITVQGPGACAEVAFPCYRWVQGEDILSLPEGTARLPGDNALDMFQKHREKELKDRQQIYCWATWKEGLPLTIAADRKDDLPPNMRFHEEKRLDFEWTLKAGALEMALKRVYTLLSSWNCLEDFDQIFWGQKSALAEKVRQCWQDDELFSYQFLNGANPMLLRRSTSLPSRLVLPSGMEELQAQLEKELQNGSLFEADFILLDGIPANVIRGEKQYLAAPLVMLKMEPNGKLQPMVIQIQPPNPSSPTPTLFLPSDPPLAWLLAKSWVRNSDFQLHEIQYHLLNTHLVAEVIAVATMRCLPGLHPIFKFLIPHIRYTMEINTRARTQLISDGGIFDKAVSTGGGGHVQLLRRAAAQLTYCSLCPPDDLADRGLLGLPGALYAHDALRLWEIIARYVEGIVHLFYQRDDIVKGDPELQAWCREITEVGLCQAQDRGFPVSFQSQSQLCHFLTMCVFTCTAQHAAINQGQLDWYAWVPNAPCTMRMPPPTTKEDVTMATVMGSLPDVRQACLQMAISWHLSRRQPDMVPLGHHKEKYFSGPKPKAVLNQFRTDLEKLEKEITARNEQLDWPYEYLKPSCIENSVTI
#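 Purified human 12hLO (150 nM), preincubated 15 min with compound, then 40 uM arachidonic acid for 30 min, room temperature, Hepes pH 7.0 with 0.01% Triton X-100. Hydroperoxide detected by ferrous iron/xylenol orange; 573/405 nm absorbance ratio gives reaction progress.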
# HPGD block: qHTS Assay for Inhibitors of HPGD (15-Hydroxyprostaglandin Dehydrogenase) | AID 894, 2007 | Potency, µM, without a hit: at the top dose activity change, negative = inhibition, most hits filed as inhibitors | 15-hydroxyprostaglandin dehydrogenase [NAD(+)] (Homo sapiens), P15428 | 150,000 tested, 4.3% active | purified HPGD, NADH fluorescence kinetic, PGE2 substrate; further: potency means the concentration at half of the fitted maximal effect
#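 20 nM HPGD preincubated 15 min at room temperature with compound in 50 mM Tris-HCl pH 8, 0.01% Tween 20. Started with 1 mM NAD+ and 30 uM prostaglandin E2; NADH fluorescence (360/450 nm) read 5 times over 30-s intervals, last minus first.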
# ALDH1A1 inh: qHTS Assay for Inhibitors of Aldehyde Dehydrogenase 1 (ALDH1A1); Aldehyde dehydrogenase 1A1 (Homo sapiens), P00352; Purified ALDH1A1, NADH fluorescence, propionaldehyde substrate; Potency, µM (highest dose often 75.3 µM), inactives show top-dose activity, negative = inhibition, usual class: inhibitors; 220,000 tested, 7.3% active;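 further: potency means the concentration at half of the fitted maximal effect; plate controls were no enzyme wells and a reference inhibitor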
# Starred values were filed as active, the others as inactive; ? = inconclusive; . = not tested or not shown; ! = not confirmed by another sample; [ ] = remark or other dose. Unless noted, the call rests on the fitted dose curve; in most records, active means well fitted inhibition curve with a large enough effect (not every such curve was filed as active); inconclusive means small, poorly fitted or top-dose-only effect, or another doubt; inactive means no such curve, though single readings can be large or run the other way. Unless noted, on the % scale 0 is the no-effect control and ±100 the full control effect.
SMILES,IMPase Li inh,IMPase inh,PNC assembly inh,ALOX12 inhib,HPGD block,ALDH1A1 inh
O=C1/C(=C\c2ccco2)SC(=S)N1c1ccc(O)cc1,-0.8%,.,39.0,?,-12.2%,?
COCCOC(=O)c1c(NC(=O)CN2CCCc3ccccc32)sc(C(N)=O)c1C,.,1.4,?,0.4%,.,-1.6%
CN(C)c1ncc2nc(CCc3ccccc3)c(=O)n(C3CC3)c2n1,2.7%,.,.,.,.,?
CCOC(=O)C(C)(C)N(Cc1cccc(C)c1)S(=O)(=O)c1ccc(Cl)c([N+](=O)[O-])c1,14.1%,12.3,-22.5,-6.8%,-9.9%,1.7%
O=C(NCc1cccs1)c1ccc(Cl)c(S(=O)(=O)N2CCCC2)c1,0.3%,.,.,.,.,5.8%
O=S(=O)(c1ccc(Cl)cc1Cl)n1ccc2cccnc21,11.0%,.,.,.,.,1.3%
Cc1ccc2[nH]c(=O)c(CN(Cc3ccccc3)Cc3nnnn3C3CCCC3)cc2c1,45.2%[38.3 µM],6.3,-93.3*,-4.5%,-8.2%,14.1µM*
COc1cc(NC(=O)CN(C)Cc2ccc(OC(F)F)cc2)c(C)cc1[N+](=O)[O-],.,-5.7,?,-3.3%,.,-5.0%
O=C(Nc1ccc(Cc2ccncc2)cc1)c1ccc(S(=O)(=O)N2CCCC2)cc1,22.8%,.,.,.,.,14.1µM*
NCCNS(=O)(=O)c1ccc(N)cc1,-12.9%,.,.,5.5%[11.4 µM],-1.0%,6.1%[13.5 µM]
CCC(CC)C(=O)Nc1cccc(C(=O)Nc2ccc3c(c2)OCO3)c1,30.9%[38.3 µM],8.1,-27.1,-2.5%,-12.0%,12.6µM*
COC(=O)c1ccccc1NC(=O)NCC1CCCO1 (stereo not given),4.2%[38.3 µM],-0.4,-122.4*,-2.3%,?,?
CCOC(=O)CN1C(=O)C(O)(CC(=O)c2ccco2)c2ccccc21 (stereo not given),-11.1%[38.3 µM],3.8,?,-1.1%,-8.8%,0.159µM*
Oc1ccc(NCc2ccccc2OCc2ccccc2F)cc1,10.6%[38.3 µM],15.4,14.6,?,-23.4%,17.8µM*
COC(=O)c1ccc(N2C(=O)CC(Sc3n[nH]c(C)n3)C2=O)cc1 (stereo not given),0.0%[38.3 µM],-1.3,19.3,2.0%,15.8µM*,0.562µM*
Cn1cc(-c2nc3cnc(Oc4ccccc4)nc3n(C3CC3)c2=O)c2ccccc21,7.2%,.,.,.,.,-0.9%
Cc1ccc(C(=O)NC(=S)Nc2ccccc2C(F)(F)F)c(C)c1,19.1%,3.4,32.0,?,-15.3%,12.6µM*
O=C(CCC1N=C2c3ccccc3N=C(SCC(=O)Nc3ccccc3F)N2C1=O)NCc1ccccc1 (stereo not given),.,6.9,.,.,.,.
COc1ccc(OC)c(C2CC(=O)N3CN(c4ccccc4F)CSC3=C2C#N)c1 (stereo not given),8.7%[38.3 µM],6.0,7.2,31.6µM*,25.1µM*,3.98µM*
O=C(CN1CCN(Cc2ccccc2)CC1)N/N=C/c1cccnc1,.,.,.,.,.,-8.7%
O=C(/C=C1\NC2(CCCC2)Cc2ccccc21)C(=O)N/N=C/c1ccccc1O,-6.9%,.,-12.5,4.8%,-20.9%,4.47µM*
COc1ccc(Br)cc1C(=O)NC(=S)Nc1ccc(Cl)c(C(=O)O)c1,4.3%,.,.,.,.,17.8µM*
CCc1nnc(SCc2ccc(OC)c(Br)c2)n1N,-4.9%[38.3 µM],4.6,19.4,0.5%,-24.4%,28.2µM*
O=C(O/N=C1\CCCCC1c1ccc([N+](=O)[O-])cc1[N+](=O)[O-])c1c(F)cccc1F (stereo not given),12.6%[38.3 µM],7.4,72.0,-2.8%,-4.7%,17.8µM*
Cc1cc(C)nc(NS(=O)(=O)c2ccc(NC(=O)c3ccccc3O)cc2)n1,.,-13.9,.,.,.,.
CC(C)NCC[C@@H](O)c1cc2ccccc2o1,0.8%,.,.,3.5%[11.4 µM],-7.0%,-3.5%[13.5 µM]
COc1ccc(NC(=O)Cn2cc(S(=O)(=O)N3CCN(c4ccccc4F)CC3)c3ccccc3c2=O)cc1Cl,.,3.3,.,.,.,.

# Bioassay records from PubChem BioAssay.
